Structures can show the parent of a compound that is named as a salt.
Experiments:
Test in all cases: thermal shift delta Tm vs DMSO control; higher = stronger stabilization (binding)
Settings in all cases: 12.5 µM; protein concentration 2 µM
[1] = tested on: LOC_OS02G45750-cb003
In short: (§1)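 Heating from 25°C to 95°C at 0.05°C/s, fluorescence was recorded for 19.5 μl wells of 2 μM E. coli-expressed, purified rice kinase domain in 100 mM potassium phosphate pH 7.5, 150 mM NaCl, 10% glycerol and 5 × SYPRO Orange with compound in DMSO. Boltzmann fits gave melting temperatures for this differential scanning fluorimetry assay. The shift reported is the mean of three replicates against the DMSO-only protein.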

[2] = tested on: LOC_OS02G54510-cb004
In short: as §1

[3] = tested on: LOC_OS03G04050-cb001
In short: as §1

[4] = tested on: LOC_OS03G12390-cb001
In short: as §1

[5] = tested on: LOC_OS03G27990-cb004
In short: as §1

[6] = tested on: LOC_OS03G50450-cb001
In short: as §1

[7] = tested on: LOC_OS03G50810-cb003
In short: as §1

[8] = tested on: LOC_OS04G35114-cb001
In short: as §1

[9] = tested on: T1, LOC_OS04G38480-cb003
T1 sequence (whole entry): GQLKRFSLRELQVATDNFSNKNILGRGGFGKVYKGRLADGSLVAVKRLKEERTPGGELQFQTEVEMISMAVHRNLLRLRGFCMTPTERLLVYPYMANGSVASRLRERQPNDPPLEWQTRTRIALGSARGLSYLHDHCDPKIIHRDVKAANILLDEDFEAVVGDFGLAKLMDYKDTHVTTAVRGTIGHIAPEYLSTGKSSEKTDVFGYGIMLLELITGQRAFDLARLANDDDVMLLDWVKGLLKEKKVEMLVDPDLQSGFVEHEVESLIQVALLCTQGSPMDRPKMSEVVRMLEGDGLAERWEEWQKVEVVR
In short: as §1

[10] = tested on: T2, LOC_OS04G41100-cb001
T2 sequence (whole entry): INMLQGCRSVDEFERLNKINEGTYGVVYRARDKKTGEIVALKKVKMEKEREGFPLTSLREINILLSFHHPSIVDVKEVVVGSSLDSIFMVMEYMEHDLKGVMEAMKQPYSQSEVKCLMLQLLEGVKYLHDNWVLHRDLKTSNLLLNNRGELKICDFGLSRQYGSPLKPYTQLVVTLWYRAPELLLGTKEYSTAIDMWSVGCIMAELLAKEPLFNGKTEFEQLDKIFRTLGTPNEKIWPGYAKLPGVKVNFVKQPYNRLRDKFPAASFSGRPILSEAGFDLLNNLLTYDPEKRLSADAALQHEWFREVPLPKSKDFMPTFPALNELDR
In short: as §1
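Note: purified Escherichia coli-expressed rice kinase domain construct.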

Row | Structure (SMILES) | thermal shift delta Tm [1] [°C] | thermal shift delta Tm [2] [°C] | thermal shift delta Tm [3] [°C] | thermal shift delta Tm [4] [°C] | thermal shift delta Tm [5] [°C] | thermal shift delta Tm [6] [°C] | thermal shift delta Tm [7] [°C] | thermal shift delta Tm [8] [°C] | thermal shift delta Tm [9] [°C] | thermal shift delta Tm [10] [°C]
1 | CN1CCN(Cc2ccc(-c3cnc4[nH]cc(-c5ccc6[nH]ccc6c5)c4c3)cc2)CC1 | 17.2 | 1.09 | 0.85 | 4.74 | 10.8 | 3.95 | 7.6 | 14.9 | 6.36 | 3.3
2 | Cc1nc(-c2cn3c(n2)-c2ccc(-c4cnn(C(C)(C)C(N)=O)c4)cc2OCC3)n(C(C)C)n1 [Taselisib (GDC 0032)] | 1.34 | 0.17 | 0.54 | -0.31 | 0.3 | 0.34 | -0.05 | 0.68 | 0.83 | 0.38
3 | CC[C@H](CO)Nc1nc(NCc2ccccc2)c2ncn(C(C)C)c2n1 [Roscovitine (Seliciclib,CYC202)] | 0.1 | 0.11 | 0.22 | 0.14 | -0.05 | 0.28 | 0.02 | 0.57 | 0.99 | 0.53
4 | Cc1cn(-c2cc(NC(=O)c3ccc(C)c(Nc4nccc(-c5cnccn5)n4)c3)cc(C(F)(F)F)c2)cn1 [Radotinib] | 0.73 | 1.99 | 0.36 | 0.26 | 0.23 | -0.11 | 0.14 | 0.13 | 1.4 | 0.41
5 | CCc1cc(Nc2nccc(-c3c(-c4ccc(OC)c(C(=O)Nc5c(F)cccc5F)c4)nc4ccccn34)n2)c(OC)cc1N1CCC(N2CCN(S(C)(=O)=O)CC2)CC1 | -0.02 | 0.08 | 0.66 | 0.08 | 0.49 | 0.27 | 0.2 | 0.36 | 0.7 | 0.67
6 | CCC[C@H](NC(=O)/C(C#N)=C/c1cccc(Br)n1)c1ccccc1 [Degrasyn (WP1130)] | -2.36 | -1.29 | 0.2 | -5.26 | -3.68 | -0.35 | -2.71 | -2.87 | 1.05 | -0.61
7 | OC1CCC(Nc2ncc3nc(Nc4c(F)cc(F)cc4F)n([C@H]4CCOC4)c3n2)CC1 (stereo not given in full) [Tanzisertib(CC-930)] | 0.96 | 0.18 | 0.57 | 0.23 | 0.5 | 0.44 | 0.62 | 0.93 | 1.65 | 0.44
8 | CCCCCCCCc1ccc(CCC(N)(CO)CO)cc1 [Fingolimod (FTY720) HCl] | -0.8 | -0.96 | -0.79 | -1.7 | -0.42 | -0.24 | -1.68 | -0.12 | 0.32 | 0.19
9 | COC(=O)[C@]12CCC(C)(C)C[C@H]1[C@H]1C(=O)C=C3[C@@]4(C)C=C(C#N)C(=O)C(C)(C)[C@@H]4CC[C@@]3(C)[C@]1(C)CC2 [Bardoxolone Methyl] | 0.78 | -3.73 | -0.12 | -11.6 | -4.29 | -0.95 | -3.78 | -4.61 | -6.53 | -1.7
10 | Cc1c[nH]c(/C=C2\C(=O)Nc3ccccc32)c1CCC(=O)O | 2.76 | 0.94 | 0.06 | 8 | 0.79 | 4.67 | 2.36 | 8.73 | 3.46 | 0.43
11 | Cc1cnc(Nc2ccc(N3CCN(C)CC3)cc2)nc1Nc1cccc(S(=O)(=O)NC(C)(C)C)c1 | 2.16 | 1.6 | 0.74 | 3.11 | 1.77 | 2.4 | 3.61 | 3.61 | 2.7 | 0.79
12 | Cc1cc(O)c(-c2ccc([C@@H](C)CN)cc2)c2c1[nH]c(=O)c1sccc12 [OTS514 hydrochloride] | 0.87 | 1.1 | 0.44 | 0.55 | 0.52 | 0.04 | 0.85 | 1.39 | 1.65 | 3.58
13 | O=C(Nc1ccc(-c2ccnc(Nc3ccc(N4CCOCC4)cc3)n2)cc1)C1CCCN1 (stereo not given) | 0.77 | 0.47 | 0.4 | 1.05 | 0.29 | 0.37 | 0.83 | 2.26 | 1 | 0.45
14 | FC(F)(F)c1ccc(Nc2nc3ccc(Oc4ccnc(-c5ncc(C(F)(F)F)[nH]5)c4)cc3[nH]2)cc1 [Raf265 derivative] | 1.97 | 0.28 | 0.92 | 1.89 | 0.72 | 1.24 | 1.68 | 0.2 | 2.16 | 1.09
15 | CNc1nc(-c2ccc3c(N)n[nH]c3c2)cc(N2C[C@@H](C(=O)NC3CCCCC3)CC[C@H]2C)n1 | 0.45 | 0.92 | 0.58 | 0.25 | 0.2 | 0.38 | 0.87 | 0.5 | 1.14 | 0.66
16 | CS(=O)(=O)CCNCc1ccc(-c2ccc3ncnc(Nc4ccc(OCc5cccc(F)c5)c(Cl)c4)c3c2)o1 | -0.27 | 0.18 | 0.24 | 0.39 | 0.11 | 0.01 | 0.17 | 0.48 | 0.99 | 0.27
17 | O=c1cc(N2CCOCC2)oc2c(-c3ccccc3)cccc12 | 0.29 | 0 | 0.47 | 0.68 | -0.02 | 0.21 | 0.41 | 0.16 | 0.52 | 0.8
18 | CN1CCN(CCOc2cc(OC3CCOCC3)c3c(Nc4c(Cl)ccc5c4OCO5)ncnc3c2)CC1 [Saracatinib (AZD0530)] | 2.36 | 0.77 | 0.38 | 2.47 | 1.15 | 0.13 | 3.05 | 7.08 | 3.11 | 0.53
19 | Cc1cnc(NC(=O)Nc2cc(Br)c(C)cc2OC[C@@H]2CNCCO2)cn1 | 2.48 | 0.18 | 0.38 | 0.98 | 0.74 | 0.51 | 2.11 | 1.71 | 0.59 | 0.37
20 | CCN(CC)CCNC(=O)c1c(C)[nH]c(/C=C2\C(=O)Nc3ccc(-c4csc(-c5ccccc5)n4)cc32)c1C [Amcasertib (BBI503)] | 0 | 0.74 | 0.42 | 0.16 | 0.77 | 1.61 | 7.41 | 15 | 1.78 | 0.78
